Compounds with a hit are over-represented: about 2.1% of the library has one in this group of screens.
ERAP1 inh: blocks human ERAP1 aminopeptidase activity. Q9NZ08. recombinant ERAP1, Leu-AMC fluorescence, 60 min. inhibition, % at 10.7 µM. hit rate 0.15% among 340,000. AID 652197;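 active = mean replicate inhibition of at least 30%, or all replicates individually reaching that 30% level; inactive = mean below 30% and not every replicate reaching it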;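 note: 0% = neutral control wells and 100% = L-leucinethiol positive control wells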
Target sequence (Q9NZ08 whole entry, looked up): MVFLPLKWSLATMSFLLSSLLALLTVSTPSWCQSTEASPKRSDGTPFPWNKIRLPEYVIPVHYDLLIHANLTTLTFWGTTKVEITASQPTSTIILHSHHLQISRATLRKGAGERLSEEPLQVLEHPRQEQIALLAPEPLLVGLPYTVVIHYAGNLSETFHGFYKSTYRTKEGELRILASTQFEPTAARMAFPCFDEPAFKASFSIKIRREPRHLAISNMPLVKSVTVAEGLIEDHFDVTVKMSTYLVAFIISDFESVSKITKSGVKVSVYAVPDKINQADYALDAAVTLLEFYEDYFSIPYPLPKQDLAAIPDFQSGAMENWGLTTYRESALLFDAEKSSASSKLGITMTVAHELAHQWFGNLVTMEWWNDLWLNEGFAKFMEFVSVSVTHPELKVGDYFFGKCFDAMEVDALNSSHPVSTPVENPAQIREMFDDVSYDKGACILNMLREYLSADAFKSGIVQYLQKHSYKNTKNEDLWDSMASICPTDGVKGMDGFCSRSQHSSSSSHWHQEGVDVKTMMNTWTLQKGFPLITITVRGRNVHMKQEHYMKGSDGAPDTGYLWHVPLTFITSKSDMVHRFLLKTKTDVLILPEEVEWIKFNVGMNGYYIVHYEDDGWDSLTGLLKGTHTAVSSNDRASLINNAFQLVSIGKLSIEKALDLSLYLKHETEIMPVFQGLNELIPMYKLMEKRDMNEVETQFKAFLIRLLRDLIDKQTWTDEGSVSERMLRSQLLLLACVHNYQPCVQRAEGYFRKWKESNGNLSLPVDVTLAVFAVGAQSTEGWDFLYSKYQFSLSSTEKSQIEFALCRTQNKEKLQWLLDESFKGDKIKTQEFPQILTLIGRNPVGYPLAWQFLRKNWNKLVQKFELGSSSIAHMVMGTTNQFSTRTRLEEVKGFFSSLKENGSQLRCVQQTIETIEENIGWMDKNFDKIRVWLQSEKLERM
rRNA inh HTS: inhibitors of bacterial rRNA selective over humanized ribosomes | E. coli WT GFP vs humanized-ribosome RFP mutants, fluorescence, 24 h; hits give low values; DMSO median 0, no signal -100 | GFP signal change (wild-type ribosome), % (concentration not given with the values) | hit rate 1.6% among 350,000 | AID 720706;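 active = significant combined selectivity score with lowered wild-type GFP, culture density cut under 30%, mutant RFP and density less affected; inactive = any of these conditions unmet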
PvdQ acylase: blocks Pseudomonas aeruginosa PvdQ acylase activity; purified PvdQ acylase, fluorescence plate reader; inhibition, % at 10 µM; hit rate 0.063% among 340,000; AID 488965; in the data active = inhibition above about 30%, passing the limit was not always enough;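 note: 0% = vehicle neutral wells and 100% = reference inhibitor wells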
ARNT TACC3 PPI: disrupts binding between human ARNT and TACC3; Q9Y6A5; AlphaScreen His-ARNT PAS-B/GST-TACC3 binding, luminescence; TACC3 fragment carries E629A point mutation; inhibition, % at 9.99 µM; hit rate 0.66% among 390,000; AID 623870;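 active = mean inhibition of replicates at least 50% and at least half of replicates each reaching 50%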;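 note: 0% = complete ARNT plus TACC3 wells and 100% = ARNT alone without TACC3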
CFTR F508del cor: CFTR F508del correction in bronchial cells; CFBE cells, YFP halide quenching; stimulated with forskolin plus potentiator P3; % fluorescence drop versus neutral controls; activity (quench increase), % at 7.58 µM; hit rate 0.36% among 350,000;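 active = mean added fluorescence quench of at least 8% versus neutral control, with both replicates also reaching 8%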;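 note: cells transiently co-express mutant CFTR-F508del with the halide-sensitive YFP; corrector assay measuring rescue of mutant channel to the surface after 24 h compound exposure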
The depositor's hits bear a star; x = no result given.

SMILES | ERAP1 inh | rRNA inh HTS | PvdQ acylase | ARNT TACC3 PPI | CFTR F508del cor
C[C@H](CO)N1C[C@H](C)[C@@H](CN(C)S(=O)(=O)c2ccc(Cl)cc2)Oc2ccc(NC(=O)Nc3ccc4c(c3)OCO4)cc2CC1=O | 1 | -6 | x | 1 | 0
CCCC#Cc1ccc([C@H]2[C@H](CO)N3C(=O)CN(C(=O)Nc4cc(F)ccc4F)C[C@@H]23)cc1 | 1 | 4 | x | x | 10*
CN(C)c1cccc2c1c(NC(=O)Nc1ccccc1)nn2C | 2 | -18* | -14 | 2 | 0
COc1ccc2c3c(n(C)c2c1)[C@H](CO)N(C(=O)CN1CCOCC1)CC31CN(C(=O)Nc2cccc(F)c2)C1 | -5 | 2 | x | x | -4
C[C@@H]1CN([C@H](C)CO)C(=O)c2cc(NC(=O)Nc3cccc4ccccc34)ccc2O[C@@H]1CN(C)C(=O)NC1CCCCC1 | 0 | -7 | x | 2 | 0
COC(=O)c1ccccc1N=Nc1c(C)noc1C | 3 | -28* | -10 | -3 | 0
Cc1noc(C)c1NC(=O)Nc1cccc2c1O[C@H](CN(C)Cc1ccc(C(=O)Nc3ccccc3N)cc1)[C@H](C)CN([C@H](C)CO)C2=O | 1 | 0 | x | x | 0
O=C1NCCCC1C(=O)N/N=C/c1cc([N+](=O)[O-])ccc1O (stereo not given) | x | 1 | -2 | 70* | 3
Cc1noc(C)c1NC(=O)Nc1ccc2c(c1)C(=O)N([C@H](C)CO)C[C@H](C)[C@@H](CN(C)S(=O)(=O)c1ccc(F)cc1)OCCCC[C@@H](C)O2 | 15 | -1 | x | -7 | -1
O=C(COC(=O)c1ccc(-c2ccc([N+](=O)[O-])cc2)o1)NC(=O)NC1CCCCC1 | 0 | -33* | 1 | 4 | x
CCOC(=O)/C(CCC[N+](C)(CC)CC)=N\O | 111* | x | 9 | -5 | x
C[C@H](CO)N1C[C@H](C)[C@H](CN(C)S(=O)(=O)c2ccccc2)Oc2ccc(NC(=O)Cn3cnnn3)cc2CC1=O | 3 | 1 | x | -2 | -2
N/C(=N\OS(=O)(=O)c1ccccc1)c1ccccn1 | x | x | -10 | 65* | x
O=C1CSc2ccc(S(=O)(=O)NCc3ccc(F)cc3)cc2N1 | 1 | -19 | -8 | 3 | 1
COc1ccc(S(=O)(=O)N(C)C[C@H]2Oc3ncc(C#CC4(O)CCCC4)cc3C(=O)N([C@H](C)CO)C[C@@H]2C)cc1 | -4 | -7 | x | 39* | 2
COc1ccc(Cl)cc1NC(=O)CNCc1cccs1 | -10 | -32* | 1 | 0 | 1
O=C(/C=C/c1ccc(Br)cc1)c1ccco1 | 11 | 4 | 56* | x | x
C[C@@H]1CN([C@H](C)CO)C(=O)c2cc(-c3cccc(F)c3)cnc2O[C@H]1CN(C)C(=O)C1CC1 | x | 1 | x | x | x
O=C(COC(=O)c1ccc([N+](=O)[O-])o1)NC1CCCC1 | -2 | -4 | -11 | 48* | -2
COc1ccc(CCC(=O)N2CCN(S(=O)(=O)c3ccc4ccccc4c3)CC2)cc1 | x | x | -9 | 9 | x
CCC(=O)N1CC[C@@H]2[C@@H](CO)N(C)c3ccc(-c4ccc(C#N)cc4)cc3[C@@H]21 | x | -5 | x | -33 | -2
CC(c1ccon1)N(C)C(=O)c1ccc2nc(Cc3cccc(Cl)c3)oc2c1 (stereo not given) | 7 | -28* | 8 | x | -2
S=c1sc2c(Cl)ncnc2n1-c1ccccc1 | 14 | -32 | -4 | 69* | -5
Cc1ccccc1C(=O)NNC(=S)NC(=O)COc1ccccc1 | 1 | -22* | 1 | 7 | -4
O=C(O)/C=C/c1ccc(S(=O)(=O)Nc2ccc(OCc3ccccc3)cc2)cc1 | 1 | -24* | -1 | -1 | -3
SMILES | ERAP1 inh | rRNA inh HTS | PvdQ acylase | ARNT TACC3 PPI | CFTR F508del cor
CC(C)(C)C1CCC(OC(=O)C[N+]2(C)CCCC2)CC1 (stereo not given) | 41* | 7 | -16 | 6 | 3
Cn1c(SCc2ccccc2)nc(C(F)(F)F)cc1=O | 6 | -23* | -7 | 6 | -3
CC1(C)CC(=O)C=C(c2ccc(COC(=O)/C=C/c3ccccc3)cc2)C1=O | 2 | -5 | x | x | 0
C[C@@H]1CN([C@H](C)CO)C(=O)c2cc(C#CC3(O)CCCC3)cnc2O[C@H]1CN(C)C(=O)Cc1cccnc1 | -2 | 3 | x | 3 | 0
N#C/C(=C/c1ccc(OCc2ccc(C(=O)O)cc2)c(Br)c1)c1cccc(F)c1 | 2 | -27* | -1 | 8 | -2
C=CCn1c(CCn2c3ccccc3c3ccccc32)n[nH]c1=S | 11 | -27* | -5 | -10 | x
c1ccc2c(NCCCN3CCOCC3)c3ccccc3nc2c1 | -39 | -26 | x | x | 11*
COc1ccc(C(=O)NC(=S)NCc2cccnc2)cc1Cl | -1 | -21* | -10 | x | -1
COC(=O)C[C@@H]1CC[C@H]2[C@H](COc3ccc(NC(=O)Nc4ccc(C)cc4)cc3C(=O)N2C)O1 | 1 | -5 | x | -10 | 0
CC1(C)Cc2ccccc2C(Nn2cnnc2)=N1 | -4 | 21 | 4 | 0 | -2
COc1ccc(Nc2nc(-c3cccs3)cs2)c(OC)c1 | x | x | -13 | -6 | x
Cc1[nH]n(-c2ccccc2)c(=O)c1C=Nc1cnc2ccccc2c1 | x | x | -11 | 0 | x
COc1ccnc(CSC(N)=Nc2ccccc2OC)c1 | x | x | -14 | 62* | x
CCCNC(=O)c1cc(C2CCCN(S(=O)(=O)c3cccc4cccnc34)C2)on1 (stereo not given) | 0 | -15* | x | x | -4
C[C@@H]1CN([C@@H](C)CO)C(=O)c2cccc(NC(=O)Nc3ccc4c(c3)OCO4)c2O[C@H]1CN(C)C(=O)Nc1ccc(F)cc1 | x | -5 | x | 0 | -2
Oc1cccc2ccc(Nc3ccccn3)nc12 | x | x | -9 | 64* | x
COc1ccc2nc(NC(=O)Nc3ccccc3OC)sc2c1 | 3 | 0 | -13 | -4 | 3
O=C1C=C(c2ccccc2)OC2(CCCC2)O1 | x | x | 0 | -10 | x
O=C(C[C@H]1CC[C@@H](NS(=O)(=O)c2ccccc2)[C@H](CO)O1)NCc1ccc(Cl)c(Cl)c1 | 1 | -11 | x | x | -3
O=S(=O)(Nc1cccc(F)c1)c1cccc2nsnc12 | -2 | -1 | -15 | 10 | 1
COC(=O)c1noc(-c2ccc(OC)cc2)n1 | x | x | 71* | 1 | x
CN1N=C2c3ccccc3CCCC2C1c1ccc(F)cc1 (stereo not given) | 5 | -40* | -1 | 8 | x
C[C@@H]1CN([C@@H](C)CO)C(=O)c2cc(/C=C/c3ccccc3)cnc2O[C@@H]1CN(C)C(=O)c1cnccn1 | 0 | -3 | x | -4 | 0
Cc1cc(C)nc(N/N=C/c2ccccc2)n1 | 2 | 16 | -1 | 3 | -2
C[C@@H]1CN([C@H](C)CO)C(=O)Cc2cc(NC(=O)CCCCCC(=O)Nc3ccccc3N)ccc2O[C@H]1CN(C)C(=O)Nc1ccc2c(c1)OCO2 | -2 | 1 | x | 14 | 1
O=C(c1cc(=O)c2ccccc2o1)N1CCN(c2cccc(Cl)c2)CC1 | 1 | -30* | -5 | 5 | 4
CC(C)NC(=O)N(C)C[C@@H]1Oc2c(NC(=O)Nc3ccc(F)cc3)cccc2C(=O)N([C@@H](C)CO)C[C@@H]1C | 0 | -5 | x | -5 | 0
